From PubChem BioAssay
The list is not random: actives were taken first. Their share in the collection is about 9.4%.
Rab9 promoter act: Rab9 promoter activation. Huh7 Rab9 promoter-luciferase reporter, luminescence, 24 h. Potency, µM (doses to about 9.22 µM), without a hit: at the top dose activation, negative = inhibition, actives largely listed as activators. actives 2.8% (n = 320,000). AID 485297; also: % of control where 0% means no effect; nearly all actives have a fitted effect of over 60% in size
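Huh7 cells stably carrying a Rab9 promoter-luciferase reporter, 1500 cells per well in OP-MEM I with 10% FBS, treated with compound 24 hours at 37C. Luciferase activity read by luminescence after 10 minutes with Amplite reagent.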
SMN2 splice up: increases expression of the SMN2 splice variant; HEK293 SMN2-luciferase splicing reporter, luminescence, 30-36 h; Potency, µM (titrated, usually from 46.1 µM), for the others: at the highest dose activity change, positive = activation, usual class: activators; actives 2.8% (n = 210,000); AID 1458; also: % of control where 0% means no effect; nearly all actives have a fitted effect of over 55% in size
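qHTS luciferase splicing reporter: luminescence rises when SMN2 exon 7 is included in transfected HEK293 cells. Compound exposure lasted 30-36 h at 37C, with 4.5 mM final sodium butyrate as control, followed by a ONE-Glo read.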
ELG1 genotoxic: inducers of genotoxicity in HEK293T ELG1-luciferase cells. AID 504466. HEK293T ELG1-luciferase reporter, luminescence, 16 h. Potency, µM (titrated, usually from 46 µM), without a hit: top-dose activity change, positive = activation, hits mostly activators. actives 1.3% (n = 330,000); also: % of control where 0% means no effect; nearly all actives have a fitted effect of over 60% in size
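Luminescence read-out: rising ELG1-luciferase signal, reflecting elevated ELG1 protein under genetic stress, flags genotoxic compounds. Cells were treated for 16 hr at 37 °C before ONE-Glo detection.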
ELG1 DNA repair: ELG1-dependent DNA repair inhibition; HEK293T ELG1-luciferase reporter, luminescence, 16 h; DNA damage induced by 5-fluorouridine; Potency, µM (titrated, usually from 46.1 µM), without a hit: top-dose activity change, negative = inhibition, usual class: inhibitors; actives 2.3% (n = 330,000); AID 504467; also: % is scaled to controls: 0 for no effect and ±100 for the full control effect; nearly all actives have a fitted effect of over 55% in size
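HEK293T cells expressing luciferase-tagged ELG1 (2,000/well) received 5-Fluorouridine plus compound or DMSO for 16 hr at 37 °C. Luciferase was read by ONE-Glo luminescence after 30 min at room temperature.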
NPC1 prom act: activates the NPC1 promoter. Huh7 NPC1 promoter luciferase reporter, 24 h. Potency, µM (top dose mostly 9.22 µM), without a hit: at the top dose activation, usual class: activators. actives 2.4% (n = 320,000). AID 485313; also: % of control where 0% means no effect; nearly all actives have a fitted effect of over 60% in size
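Quantitative HTS used a cell-based reporter: Huh7 cells stably bearing the NPC1 promoter upstream of luciferase were treated with compounds for 24 h, and promoter activation was read as luminescence.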
FLuc counter: inhibits or activates purified firefly luciferase, miR-21 counter-screen | P08659 | purified FLuc, Km substrates, luminescence inhibition | Potency, µM (series often up to 57.5 µM), inactives show top-dose activity change, negative = inhibition, most hits filed as inhibitors | actives 6.9% (n = 360,000) | AID 588342;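 also: plate controls were vehicle for no effect and reference inhibitor for full effect; nearly all actives have a fitted effect of over 55% in size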
Target sequence (P08659 whole entry, looked up): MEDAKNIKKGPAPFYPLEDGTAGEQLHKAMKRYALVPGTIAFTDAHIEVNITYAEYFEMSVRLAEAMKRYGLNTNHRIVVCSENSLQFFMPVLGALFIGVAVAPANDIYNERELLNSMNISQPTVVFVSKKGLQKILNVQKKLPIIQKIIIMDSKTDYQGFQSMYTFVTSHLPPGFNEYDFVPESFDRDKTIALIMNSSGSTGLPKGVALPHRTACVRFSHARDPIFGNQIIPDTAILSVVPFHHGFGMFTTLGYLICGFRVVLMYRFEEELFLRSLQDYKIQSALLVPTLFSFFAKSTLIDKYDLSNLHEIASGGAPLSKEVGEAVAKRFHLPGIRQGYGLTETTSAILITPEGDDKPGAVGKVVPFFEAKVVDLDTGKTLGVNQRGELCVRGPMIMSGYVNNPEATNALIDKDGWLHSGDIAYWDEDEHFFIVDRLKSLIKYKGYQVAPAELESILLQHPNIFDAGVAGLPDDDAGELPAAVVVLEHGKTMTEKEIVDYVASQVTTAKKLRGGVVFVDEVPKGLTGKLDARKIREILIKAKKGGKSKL
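Biochemical qHTS of compounds, final roughly 60 µM downward over six points, against 10 nM purified firefly luciferase using Km concentrations of substrates (10 uM D-luciferin, 10 uM ATP) in Tris acetate pH 7.5 buffer; luminescence output.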
Numbers without * were called inactive; u = inconclusive; x = no result shown; [ ] = dose if it differs, or a comment. Calls follow the shape of the dose curve; as a rule, active = well fitted curve in the direction sought with a large enough effect; inconclusive = small, poorly fitted or top-dose-only effect, or another doubt; inactive = no such curve, though single readings can be large; an effect the other way counts as inactive or inconclusive. Potency is read from the fitted curve at half-maximal effect.

SMILES | Rab9 promoter act | SMN2 splice up | ELG1 genotoxic | ELG1 DNA repair | NPC1 prom act | FLuc counter
Cc1ccc(OCCn2cccc2/C=C2/C(=O)NC(=O)N(Cc3ccco3)C2=O)cc1 | 23% | x | 4% | u | 2% | -9%
CN(C)C(=O)Oc1ccc(Cl)c2ccccc12 | u | 9% | 2% | u | 4.5µM* | 8%[2.3 µM]
O=C(Nc1ccccc1F)Oc1cccc(OC(=O)Nc2ccccc2F)c1 | 2.8µM* | x | 10% | u | 3.5µM* | 17µM*
C=C1CC[C@H](O)C/C1=C/C=C1\CCC[C@]2(C)[C@H]1CC[C@H]2[C@@H](C)CCCC(C)C | x | -5%[20.6 µM] | x | x | x | x
CNc1ccc2oc(C[C@H]3O[C@@]4(CC[C@H]3C)O[C@H]([C@H](C)C(=O)c3ccc[nH]3)[C@H](C)C[C@H]4C)nc2c1C(=O)O | -42%[46.1 µM] | -106% | -16% | 5.8µM* | -26%[46.1 µM] | 0%
COc1ccc(C2CC(c3c(O)n(CCc4ccccc4)c(=O)[nH]c3=O)=NN2)cc1OC (configuration not stated) | -7% | x | -7% | u | -1% | 19µM*
O=C1C(=O)c2ccccc2-c2ccccc21 | -33% | -106% | -23% | 7.3µM* | -46% | -9%
CN(C)c1ccc(CCN2CCOCC2)cc1 | 1% | x | u | u | 3% | 17µM*
CCOc1ccc2nc(NC(=O)c3cccn(Cc4ccc(C)cc4)c3=O)sc2c1 | x | x | x | x | x | -6%
CCNCCC1(CC)C(=O)NC(=O)NC1=O | x | -3%[9.22 µM] | x | x | x | x
O=c1[nH]c(O)c(/C=C2/C=CC(c3cc(Cl)ccc3Cl)=N2)c(=O)[nH]1 | -9% | x | 15% | u | -5% | 6.7µM*
CC1(C)C[C@H]2C=C(C=O)[C@]3(C=O)C[C@]3(C)[C@H]2C1 | -37% | -91% | -14% | 5.8µM* | -35% | 1%
Cc1ccc(Cn2cccc(C(=O)Nc3ccc4c(c3)OCO4)c2=O)cc1 | x | x | x | x | x | -17%
CC(=O)O[C@H]1CC[C@H]2[C@@H]3CCC4=C[C@@H](C5SCCS5)[C@H](OC(C)=O)C[C@]4(C)[C@H]3CC[C@@]12C | x | -3%[9.22 µM] | x | x | x | x
O=C(N/N=C/c1c(O)n(C2CC2)c(=S)[nH]c1=O)c1ccccc1O | u | u | 11% | u | u | 15µM*
O=c1c2ccccc2nc(/C=C/c2ccccc2O)n1-c1ccccc1O | -4% | x | -8% | 23µM* | 1% | u
Cc1ccc(/C=C/C(=O)C2C(=O)c3ccccc3C2=O)cc1 | u | 10µM* | u | u | u | 0.19µM*
COc1ccc(NC(=O)CCCn2c(=O)oc3ccccc32)cc1Cl | u | u | u | u | u | 12µM*
COC(=O)C1CN(C#N)N(c2ccc(Cl)cc2)C12c1ccccc1-c1ccccc12 (configuration not stated) | -40% | -77% | -9% | 5.8µM* | -43% | -14%
CCn1nc(-c2ccccc2)nc2c(=O)n(C)c(=O)nc1-2 | -31% | 7.1µM* | 5% | u | -2% | u
CC(C)CC(NS(=O)(=O)c1ccc2c(c1)oc(=O)n2C)C(=O)N1CC=C(c2ccccc2)CC1 (configuration not stated) | 5% | -10% | -8% | u | -2% | -1%
CC(=O)Oc1c2c(c(CC=C(C)C)c3c1C(=O)C1=CC4CC5C(C)(C)OC(C/C=C(\C)C(=O)O)(C4=O)[C@]15O3)OC(C)(CCC=C(C)C)C=C2 (some centres not stated) | x | -95% | x | x | x | x
N[C@@H](CSC1c2ccccc2-c2ccccc21)C(=O)O | x | -3%[9.22 µM] | x | x | x | x
Cc1ccc(OCCOc2cccc(C=C3C(=O)NC(=O)NC3=O)c2)c(C)c1 | 0.13µM* | x | u | u | 0.089µM* | 7.6µM*
Cn1c(=O)oc2cc(NC(=O)CCl)ccc21 | -2% | x | -13% | u | -10% | 0%
SMILES | Rab9 promoter act | SMN2 splice up | ELG1 genotoxic | ELG1 DNA repair | NPC1 prom act | FLuc counter
C/C(=N\NC(=O)c1ccccc1O)c1c(O)n(Cc2ccccc2)c(=O)[nH]c1=O | -3% | x | 4% | u | -3% | 11µM*
COc1ccc(C=O)cc1 | 2% | 17% | 1% | -2% | 2% | 1%
CC(C)CCn1c(N)c(C(=O)NCc2cccs2)c2nc3ccccc3nc21 | 8% | -12% | -8% | 6.5µM* | -1% | 3%
COc1ccccc1OCCCn1cc(C(=O)c2ccco2)c2ccccc21 | 29% | -52% | -18% | u | u | 17µM*
C[C@]12CC[C@@H]3[C@H](CCC4=CC(=O)CC[C@]43C)[C@]1(O)CC[C@@]2(O)C(=O)CO | x | 3%[9.22 µM] | x | x | x | x
CNC(=O)COC(=O)c1ccc(-c2nc3ccccc3s2)s1 | 20% | 16µM* | 3.7µM* | u | u | 1.1µM*
ClC(Cl)C(Cl)Cl | x | 6% | x | x | x | x
COc1ccc(Cc2nccc3cc(OC)c(OC)cc23)cc1OC | -39%[46.1 µM] | -89% | u | -12% | -24%[46.1 µM] | 0%
O=C(COC(=O)Cc1ccccc1)Nc1cc(S(=O)(=O)N2CCCCC2)ccc1Cl | -6% | x | -1% | 8% | -1% | -10%
Cc1ccc(Cn2nc(C(=O)Nc3ccc(Br)cc3)cc2C)cc1 | -11% | x | 21µM* | u | -13% | 9.5µM*
C=CCBr | x | -3% | x | x | x | x
COc1cc2c(cc1OC)[C@@]13CCN4CC5=CCO[C@H](CC(=O)O)[C@@H]([C@H]1N2)[C@H]5C[C@H]43 | x | 5%[9.22 µM] | x | x | x | x
COc1cccc(-c2sc3ccccc3c2-c2ccc(OCCN3CCOCC3)cc2)c1 | x | x | -1% | -9% | x | x
CC(C)(C)c1ccc(C(=O)C2CCCN(Cc3ccon3)C2)cc1 (configuration not stated) | u | x | 15% | u | u | 17µM*
COc1ccc(N2C(=O)/C(=C/c3cc(C)n(-c4ccc(C)cn4)c3C)C(=O)NC2=S)c(OC)c1 | -14% | 8% | 13% | u | -1% | 27µM*
CN1C(=O)/C(=C/c2ccc(Cl)s2)C(=O)NC1=S | 6% | x | 17% | 24% | 0% | u
COc1ccc(-c2nc3ccccc3c(=O)n2-c2nccs2)cc1 | 9% | 1% | -1% | 4% | 1% | 24µM*
O=C(c1ccc(N2CCN(CCO)CC2)nc1)N1CCOCC1 | -2% | 5% | 5% | u | 5% | -1%
O=C1NC(=O)N(Cc2ccccc2Cl)C(=O)/C1=C/c1cccs1 | -4% | -11% | u | u | -7% | 15µM*
